# Results filed as inconclusive are left out. Calls of active or inactive are those of the source. How the source made its calls: active means hit-call score of the fitted dose curve at least 0.9, where 1 is the maximum; inconclusive means response in the unintended direction; inactive means score below 0.9.
# How the values were obtained:
# [1] = biological target: human Neurotensin Receptor (NTS), NTSR1 (gene 4923) (UniProt P30989); assay: NVS_GPCR_hNTS: NovaScreen (NVS) G Protein-Coupled Receptor Assay for human Neurotensin Receptor (NTS) (AID 2283279)
# Chain of human Neurotensin Receptor (NTS), NTSR1 (gene 4923) (P30989 whole entry, looked up): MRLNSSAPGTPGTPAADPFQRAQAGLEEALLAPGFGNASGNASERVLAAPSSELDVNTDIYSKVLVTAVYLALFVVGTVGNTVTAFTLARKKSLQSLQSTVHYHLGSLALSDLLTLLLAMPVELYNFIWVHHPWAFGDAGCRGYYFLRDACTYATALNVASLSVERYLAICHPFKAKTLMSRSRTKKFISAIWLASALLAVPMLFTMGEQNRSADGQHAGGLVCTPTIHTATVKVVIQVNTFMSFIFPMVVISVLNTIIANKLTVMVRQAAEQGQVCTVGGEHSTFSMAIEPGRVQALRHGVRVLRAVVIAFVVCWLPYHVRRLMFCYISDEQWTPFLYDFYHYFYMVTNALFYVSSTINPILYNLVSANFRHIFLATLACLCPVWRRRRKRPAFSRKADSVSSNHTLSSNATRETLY
# How it was run: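 Compounds competed with a radiolabelled ligand for binding to CHO-derived human neurotensin receptor; bound signal counted after filtration, 1 h. Screened first at a single concentration of 25 uM in duplicate, then concentration series to 50 uM maximum for actives.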
# [2] = biological target: human Opioid Receptor Mu (Opiate Mu), OPRM1 (gene 4988) (UniProt P35372); assay: NVS_GPCR_hOpiate_mu: NovaScreen (NVS) G Protein-Coupled Receptor Assay for human Opioid Receptor Mu (Opiate Mu) (AID 2283290);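 further: hits lower bound tracer signal versus DMSO meaning displacement of the ligand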
# Chain of human Opioid Receptor Mu (Opiate Mu), OPRM1 (gene 4988) (P35372 whole entry, looked up): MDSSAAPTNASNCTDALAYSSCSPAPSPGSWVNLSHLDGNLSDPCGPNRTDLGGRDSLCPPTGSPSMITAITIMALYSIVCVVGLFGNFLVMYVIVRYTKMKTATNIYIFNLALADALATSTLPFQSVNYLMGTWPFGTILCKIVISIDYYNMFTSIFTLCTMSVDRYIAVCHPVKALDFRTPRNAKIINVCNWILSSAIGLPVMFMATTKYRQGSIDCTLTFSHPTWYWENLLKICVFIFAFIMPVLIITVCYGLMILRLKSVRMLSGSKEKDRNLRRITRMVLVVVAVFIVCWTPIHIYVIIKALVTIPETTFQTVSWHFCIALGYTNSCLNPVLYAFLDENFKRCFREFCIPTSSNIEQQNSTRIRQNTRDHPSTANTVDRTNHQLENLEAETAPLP
# How it was run: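 Here, radioligand binding to CHO-extracted receptor was measured after 2.5 h using filter-based scintillation detection. Initial single-concentration screening used 25 uM in duplicate with plate controls; confirmed actives went to concentration-response testing.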
# [3] = biological target: human Opioid Receptor Delta 1 (Opiate D1), OPRD1 (gene 4985) (UniProt P41143); assay: NVS_GPCR_hOpiate_D1: NovaScreen (NVS) G Protein-Coupled Receptor Assay for human Opioid Receptor Delta 1 (Opiate D1) (AID 2283280)
# Chain of human Opioid Receptor Delta 1 (Opiate D1), OPRD1 (gene 4985) (P41143 whole entry, looked up): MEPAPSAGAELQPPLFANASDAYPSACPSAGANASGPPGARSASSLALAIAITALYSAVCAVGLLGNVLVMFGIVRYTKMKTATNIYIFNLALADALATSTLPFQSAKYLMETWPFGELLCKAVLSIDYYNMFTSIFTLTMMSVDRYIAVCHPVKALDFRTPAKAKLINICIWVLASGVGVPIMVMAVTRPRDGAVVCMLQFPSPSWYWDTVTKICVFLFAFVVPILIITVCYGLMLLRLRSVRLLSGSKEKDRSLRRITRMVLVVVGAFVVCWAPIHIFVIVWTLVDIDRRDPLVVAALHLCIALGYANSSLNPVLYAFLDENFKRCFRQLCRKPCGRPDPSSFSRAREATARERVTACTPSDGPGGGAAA
# How it was run: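 Membrane preparations from CHO cells bearing the human receptor were incubated 1 h with test chemical, and bound radioligand was counted after filtration. Actives from 25 uM duplicate screening were retested in concentration-response.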
# [4] = biological target: rat Serotonin, 5-Hydroxytryptamine Receptor 1 (5HT1), Non-Selective Binding, Htr1a (gene 24473) (UniProt P19327); assay: NVS_GPCR_r5HT1_NonSelective: NovaScreen (NVS) G Protein-Coupled Receptor Assay for rat Serotonin, 5-Hydroxytryptamine Receptor 1 (5HT1), Non-Selective Binding (AID 2283286)
# Chain of rat Serotonin, 5-Hydroxytryptamine Receptor 1 (5HT1), Non-Selective Binding, Htr1a (gene 24473) (P19327 whole entry, looked up): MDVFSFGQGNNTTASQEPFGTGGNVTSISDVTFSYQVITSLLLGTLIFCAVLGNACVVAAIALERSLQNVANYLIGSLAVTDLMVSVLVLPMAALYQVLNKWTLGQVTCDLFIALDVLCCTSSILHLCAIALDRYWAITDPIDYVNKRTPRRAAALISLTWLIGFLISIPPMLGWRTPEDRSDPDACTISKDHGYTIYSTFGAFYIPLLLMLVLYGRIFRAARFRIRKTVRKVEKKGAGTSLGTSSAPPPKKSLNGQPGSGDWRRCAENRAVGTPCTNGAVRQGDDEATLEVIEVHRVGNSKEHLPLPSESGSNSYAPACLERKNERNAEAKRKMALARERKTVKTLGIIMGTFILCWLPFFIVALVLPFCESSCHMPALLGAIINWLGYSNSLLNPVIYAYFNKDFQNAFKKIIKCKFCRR
# How it was run: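 Binding of a radioligand to rat cortex membranes is read by filtration and scintillation counting after 1 h. Compounds were screened at 25 uM in duplicate. Actives were then titrated to a top of 50 uM. DMSO is the baseline.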
# [5] = biological target: human Neuropeptide Receptor Y1 (NPY1), NPY1R (gene 4886) (UniProt P25929); assay: NVS_GPCR_hNPY1: NovaScreen (NVS) G Protein-Coupled Receptor Assay for human Neuropeptide Receptor Y1 (NPY1) (AID 2283276)
# Chain of human Neuropeptide Receptor Y1 (NPY1), NPY1R (gene 4886) (P25929 whole entry, looked up): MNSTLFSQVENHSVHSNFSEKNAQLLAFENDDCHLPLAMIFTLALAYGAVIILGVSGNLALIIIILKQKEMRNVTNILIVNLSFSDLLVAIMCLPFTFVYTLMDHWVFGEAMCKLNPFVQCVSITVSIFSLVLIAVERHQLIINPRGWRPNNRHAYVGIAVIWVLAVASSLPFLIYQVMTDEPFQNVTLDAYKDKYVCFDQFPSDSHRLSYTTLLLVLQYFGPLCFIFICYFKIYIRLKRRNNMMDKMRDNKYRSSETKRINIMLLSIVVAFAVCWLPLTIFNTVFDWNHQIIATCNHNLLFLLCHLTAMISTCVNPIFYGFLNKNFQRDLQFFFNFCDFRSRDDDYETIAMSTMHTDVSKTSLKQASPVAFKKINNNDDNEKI
# How it was run: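 Displacement of specific radioligand from NPY1 receptor of SK-N-MC origin, read by filtration and scintillation after 1 h. Compounds first tested at 25 uM in duplicate, then actives in concentration series; signal loss relative to DMSO.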
# [6] = biological target: human Neurokinin, NK2 Receptor, TACR2 (gene 6865) (UniProt P21452); assay: NVS_GPCR_hNK2: NovaScreen (NVS) G Protein-Coupled Receptor Assay for human Neurokinin, NK2 Receptor (AID 2283278);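 further: actives reduce bound radioligand signal relative to DMSO baseline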
# Chain of human Neurokinin, NK2 Receptor, TACR2 (gene 6865) (P21452 whole entry, looked up): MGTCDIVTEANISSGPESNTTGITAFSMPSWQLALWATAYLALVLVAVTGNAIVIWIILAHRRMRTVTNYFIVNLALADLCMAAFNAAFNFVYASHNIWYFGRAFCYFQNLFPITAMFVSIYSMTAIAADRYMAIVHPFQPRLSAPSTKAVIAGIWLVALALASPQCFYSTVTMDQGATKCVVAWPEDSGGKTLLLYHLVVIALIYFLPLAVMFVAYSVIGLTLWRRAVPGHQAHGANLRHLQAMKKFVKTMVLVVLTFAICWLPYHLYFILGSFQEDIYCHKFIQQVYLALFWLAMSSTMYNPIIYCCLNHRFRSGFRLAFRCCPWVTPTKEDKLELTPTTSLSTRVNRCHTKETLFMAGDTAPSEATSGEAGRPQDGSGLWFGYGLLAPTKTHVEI
# How it was run: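 Test chemicals displace a radioligand from receptor prepared from CHO cells in a cell-free format, read after 4 hours by scintillation counting on filters. Screening starts at 25 uM in duplicate, and active chemicals then go to concentration series.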
# [7] = biological target: human Orphanin, Opioid Related Nociceptin Receptor 1 (ORL1), OPRL1 (gene 4987) (UniProt P41146); assay: NVS_GPCR_hORL1: NovaScreen (NVS) G Protein-Coupled Receptor Assay for human Orphanin, Opioid Related Nociceptin Receptor 1 (ORL1) (AID 2283283)
# Chain of human Orphanin, Opioid Related Nociceptin Receptor 1 (ORL1), OPRL1 (gene 4987) (P41146 whole entry, looked up): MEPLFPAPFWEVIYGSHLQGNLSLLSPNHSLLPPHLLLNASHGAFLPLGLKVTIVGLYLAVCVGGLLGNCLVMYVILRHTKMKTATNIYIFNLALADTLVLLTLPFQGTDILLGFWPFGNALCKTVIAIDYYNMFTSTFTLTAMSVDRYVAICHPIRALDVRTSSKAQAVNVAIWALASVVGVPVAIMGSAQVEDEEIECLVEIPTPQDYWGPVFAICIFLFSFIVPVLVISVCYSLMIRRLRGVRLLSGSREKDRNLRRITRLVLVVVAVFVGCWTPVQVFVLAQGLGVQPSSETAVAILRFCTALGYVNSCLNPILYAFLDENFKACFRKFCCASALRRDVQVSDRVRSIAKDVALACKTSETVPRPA
# How it was run: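 Cell-free binding using HEK293-derived receptor protein: radioligand displacement measured by filter scintillation 1 hour after dosing. Primary testing at 25 uM in duplicate, followed by singleton concentration series up to 50 uM; DMSO served as negative control.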
# [8] = test system: rat Adrenergic, Alpha 1B Receptor (Adra1B), gene 24173; assay: NVS_GPCR_rAdra1B: NovaScreen (NVS) G Protein-Coupled Receptor Assay for rat Adrenergic, Alpha 1B Receptor (Adra1B) (AID 2283297)
# How it was run: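 Filter-binding radioligand competition on membranes from rat liver, read after 1 h by scintillation counting. Single-concentration duplicate screen at 25 uM, followed by concentration-response on actives, normalised to DMSO.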
# [9] = biological target: guinea pig Bradykinin Receptor B2 (BK2), BDKRB2 (gene 100135486) (UniProt O70526); assay: NVS_GPCR_gBK2: NovaScreen (NVS) G Protein-Coupled Receptor Assay for guinea pig Bradykinin Receptor B2 (BK2) (AID 2283292)
# Chain of guinea pig Bradykinin Receptor B2 (BK2), BDKRB2 (gene 100135486) (O70526 whole entry, looked up): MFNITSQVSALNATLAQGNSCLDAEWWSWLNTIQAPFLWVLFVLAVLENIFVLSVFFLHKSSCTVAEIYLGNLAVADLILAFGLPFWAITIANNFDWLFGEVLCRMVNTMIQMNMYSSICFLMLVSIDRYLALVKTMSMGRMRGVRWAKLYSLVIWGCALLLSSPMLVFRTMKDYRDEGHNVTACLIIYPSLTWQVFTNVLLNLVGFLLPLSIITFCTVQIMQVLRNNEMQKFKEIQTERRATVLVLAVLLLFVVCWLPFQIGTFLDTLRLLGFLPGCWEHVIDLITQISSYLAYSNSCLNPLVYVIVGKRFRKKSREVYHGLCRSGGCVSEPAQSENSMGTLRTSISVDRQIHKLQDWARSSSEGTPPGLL
# How it was run: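 Guinea pig ileum membrane preparation incubated 1 h with radioligand and test chemical; bound counts measured after filtration. Primary duplicate screening at 25 uM, then singleton concentration series with a 50 uM top dose; DMSO as baseline.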
# [10] = test system: rabbit Platelet Activating Factor Receptor (PAF), gene 100354046; assay: NVS_GPCR_rabPAF: NovaScreen (NVS) G Protein-Coupled Receptor Assay for rabbit Platelet Activating Factor Receptor (PAF) (AID 2283287)
# How it was run: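 Rabbit platelet membrane preparation; radioligand displacement read by filter-based scintillation counting 1 h after dosing, loss of signal versus DMSO. Primary screen in duplicate at 25 uM, actives followed up in concentration series.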
# [11] = test system: 5-hydroxytryptamine receptor 2C (pig); assay: NVS_GPCR_p5HT2C: NovaScreen (NVS) G Protein-Coupled Receptor Assay for pig Serotonin, 5-Hydroxytryptamine Receptor 2C (5HT2C) (AID 2283288)
# How it was run: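 Radioligand displacement on membranes from pig choroid plexus, detected by filter scintillation counting after 1 h. Tested first at a single 25 uM in duplicate, then in concentration-response for actives; DMSO served as baseline.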
# [12] = biological target: mouse Cholecystokinin, CCK2 Receptor (CCKB), Cckbr (gene 12426) (UniProt P56481); assay: NVS_GPCR_mCKKBCentral: NovaScreen (NVS) G Protein-Coupled Receptor Assay for mouse Cholecystokinin, CCK2 Receptor (CCKB) (AID 2283293)
# How it was run: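 Mouse forebrain membrane preparation incubated 2 h with chemical and radioligand; bound radioactivity counted after filtration. Single-concentration duplicate screen at 25 uM, then concentration series to 50 uM max for hits, DMSO as baseline.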
# [13] = biological target: human Thromboxane A2 Receptor (TXA2), TBXA2R (gene 6915) (UniProt P21731); assay: NVS_GPCR_hTXA2: NovaScreen (NVS) G Protein-Coupled Receptor Assay for human Thromboxane A2 Receptor (TXA2) (AID 2283282);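 further: actives reduce bound radioligand signal relative to DMSO baseline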
# Chain of human Thromboxane A2 Receptor (TXA2), TBXA2R (gene 6915) (P21731 whole entry, looked up): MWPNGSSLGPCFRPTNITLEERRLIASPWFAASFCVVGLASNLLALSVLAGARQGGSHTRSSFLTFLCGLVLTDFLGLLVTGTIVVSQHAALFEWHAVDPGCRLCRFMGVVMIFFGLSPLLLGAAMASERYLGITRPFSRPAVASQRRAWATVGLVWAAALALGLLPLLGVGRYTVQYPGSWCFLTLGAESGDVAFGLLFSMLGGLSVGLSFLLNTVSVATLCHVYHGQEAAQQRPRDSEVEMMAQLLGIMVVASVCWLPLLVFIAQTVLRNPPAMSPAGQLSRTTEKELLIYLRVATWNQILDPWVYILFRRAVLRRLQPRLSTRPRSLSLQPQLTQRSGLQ
# How it was run: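 Human platelet membranes tested for radioligand displacement by filtration and scintillation counting 1 h post-dose. Screened in duplicate at 25 uM; activity fitted as signal loss relative to DMSO.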
# [14] = biological target: rat Adrenergic Receptor, Beta (Adrb), Non-selective Binding, Adrb1 (gene 24925) (UniProt P18090); assay: NVS_GPCR_rAdrb_NonSelective: NovaScreen (NVS) G Protein-Coupled Receptor Assay for rat Adrenergic Receptor, Beta (Adrb), Non-selective Binding (AID 2283298)
# Chain of rat Adrenergic Receptor, Beta (Adrb), Non-selective Binding, Adrb1 (gene 24925) (P18090 whole entry, looked up): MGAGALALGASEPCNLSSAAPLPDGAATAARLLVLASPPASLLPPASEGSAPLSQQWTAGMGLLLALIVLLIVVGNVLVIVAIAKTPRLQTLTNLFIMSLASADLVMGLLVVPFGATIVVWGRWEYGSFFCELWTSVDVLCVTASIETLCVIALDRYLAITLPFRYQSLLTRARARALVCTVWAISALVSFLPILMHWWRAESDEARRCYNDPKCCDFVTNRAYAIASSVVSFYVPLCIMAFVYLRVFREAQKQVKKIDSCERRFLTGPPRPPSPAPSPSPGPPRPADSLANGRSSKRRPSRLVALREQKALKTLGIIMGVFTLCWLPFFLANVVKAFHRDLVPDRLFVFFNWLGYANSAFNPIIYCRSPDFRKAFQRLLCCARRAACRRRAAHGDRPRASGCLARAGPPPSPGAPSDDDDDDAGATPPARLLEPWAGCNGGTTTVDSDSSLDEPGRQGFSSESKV
# How it was run: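 Rat cortical membranes incubated 1 h with beta-adrenergic radioligand and test chemical; bound ligand measured by filtration and scintillation counting. Screen at 25 uM duplicate, then concentration series with 50 uM maximum; loss of signal versus DMSO.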
# [15] = biological target: rat Serotonin, 5-Hydroxytryptamine Receptor (5HT), Non-Selective Binding, Htr1a (gene 24473) (UniProt P19327); assay: NVS_GPCR_r5HT_NonSelective: NovaScreen (NVS) G Protein-Coupled Receptor Assay for rat Serotonin, 5-Hydroxytryptamine Receptor (5HT), Non-Selective Binding (AID 2283295)
# Chain of rat Serotonin, 5-Hydroxytryptamine Receptor (5HT), Non-Selective Binding, Htr1a (gene 24473) (P19327 whole entry, looked up): as the sequence (P19327 whole entry, looked up) above
# How it was run: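 Rat cortex membrane preparation incubated 1 h with radioligand and test chemical; bound radioactivity counted after filtration. Screening began in duplicate at 25 uM with concentration-series follow-up; fitting relative to DMSO.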
# [16] = biological target: rat Adrenergic, Alpha 1A Receptor (Adra1A), Adra1a (gene 29412) (UniProt P43140); assay: NVS_GPCR_rAdra1A: NovaScreen (NVS) G Protein-Coupled Receptor Assay for rat Adrenergic, Alpha 1A Receptor (Adra1A) (AID 2283296)
# Chain of rat Adrenergic, Alpha 1A Receptor (Adra1A), Adra1a (gene 29412) (P43140 whole entry, looked up): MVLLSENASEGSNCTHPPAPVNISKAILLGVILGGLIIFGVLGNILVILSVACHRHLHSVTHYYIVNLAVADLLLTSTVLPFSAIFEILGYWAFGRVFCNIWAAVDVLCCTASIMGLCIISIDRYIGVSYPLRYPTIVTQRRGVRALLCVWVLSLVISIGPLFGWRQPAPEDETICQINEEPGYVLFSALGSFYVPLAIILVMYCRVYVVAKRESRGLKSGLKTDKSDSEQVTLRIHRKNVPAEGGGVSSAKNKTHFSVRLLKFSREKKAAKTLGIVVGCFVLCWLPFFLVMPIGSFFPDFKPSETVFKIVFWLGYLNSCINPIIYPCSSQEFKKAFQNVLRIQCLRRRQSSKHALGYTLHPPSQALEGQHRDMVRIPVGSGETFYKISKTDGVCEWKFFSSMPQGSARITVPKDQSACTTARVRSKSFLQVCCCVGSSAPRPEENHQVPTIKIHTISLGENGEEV
# How it was run: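 Filter radiodetection after 1 h competitive binding on CEC-pretreated rat cortical membranes. Duplicate single-point screening at 25 uM; active chemicals retested across concentration series.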
# [17] = biological target: rat Adrenergic, Alpha 1, Non-selective Receptor (Adra1), Adra1a (gene 29412) (UniProt P43140); assay: NVS_GPCR_rAdra1_NonSelective: NovaScreen (NVS) G Protein-Coupled Receptor Assay for rat Adrenergic, Alpha 1, Non-selective Receptor (Adra1) (AID 2283289)
# How it was run: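 Chemicals first screened in duplicate at 25 uM, then actives tested in concentration series up to 50 uM. Binding measured as displacement of radioligand from rat forebrain membrane receptors, 1 h, filtration with scintillation readout; DMSO baseline.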
smiles,measurement,setting,value
CCCCCCCCN(C)C,AC50,[1],16.7 µM (active)
CCCCCCCCCCCCCCO,outcome,[2],inactive
O=C(O)c1ccc2c(c1)nc(C(=O)NC1CCN(C3CC3)CC1)n2Cc1cc(-c2ccc(Cl)s2)on1,outcome,[3],inactive
same,outcome,[4],inactive
CCN(CC)C(=S)SSC(=S)N(CC)CC,AC50,[5],17.5 µM (active)
same,AC50,[6],1.35 µM (active)
same,AC50,[7],14 µM (active)
same,outcome,[2],inactive
same,outcome,[8],inactive
CNC(C)=O,outcome,[9],inactive
CCCCCCCCCC,outcome,[5],inactive
same,outcome,[6],inactive
same,outcome,[10],inactive
same,outcome,[11],inactive
same,outcome,[2],inactive
same,outcome,[9],inactive
same,outcome,[12],inactive
same,outcome,[8],inactive
Cc1cccc(O)c1C,outcome,[13],inactive
NC(=O)NN=Cc1ccc([N+](=O)[O-])o1,outcome,[14],inactive
C=CCc1cc(S(=O)(=O)c2ccc(O)c(CC=C)c2)ccc1O,AC50,[6],20.6 µM (active)
same,AC50,[3],15.5 µM (active)
same,AC50,[13],6.66 µM (active)
same,outcome,[7],inactive
same,AC50,[10],20 µM (active)
same,AC50,[11],7.68 µM (active)
same,AC50,[2],4.83 µM (active)
same,outcome,[8],inactive
C=CN1CCCC1=O,outcome,[2],inactive
c1ccc(C(O[C@@H]2CCCN(CCc3ccc4c(c3)OCO4)C2)c2ccccc2)cc1,outcome,[5],inactive
same,AC50,[6],5.79 µM (active)
same,AC50,[3],19.4 µM (active)
same,AC50,[4],9.62 µM (active)
same,AC50,[11],5.08 µM (active)
same,AC50,[2],5.65 µM (active)
same,outcome,[9],inactive
same,AC50,[15],5.63 µM (active)
same,AC50,[16],11.3 µM (active)
same,AC50,[8],17 µM (active)
CCCCCCCC1CCC(=O)O1 (stereo unspecified),outcome,[4],inactive
same,outcome,[16],inactive
same,outcome,[14],inactive
CCCCOC(=O)c1ccccc1,outcome,[13],inactive
COc1cc2c(c(OC)c1OC)-c1ccc(OC)c(=O)cc1[C@@H](NC(C)=O)CC2,AC50,[10],17.1 µM (active)
CCc1ccc(O)c(C(C)(C)C)c1,outcome,[17],inactive
same,outcome,[16],inactive
